From PMC5540273 (PLoS ONE, 2017)
Read-outs that look alike come from different tables or passages of the source.

Columns and labels:
CDC2L2 = settings: concentration: 1 μM, replicates: in singlicate; n = 1
CDC2L5 = tested on: T1, CDC2L5; settings: n = 1
T1 construct: gene CDK13

CDK11 = tested on: T2, CDK11; settings: concentration: 1 μM, replicates: in singlicate; n = 1
T2 construct: gene CDK19

CDK2 = settings: concentration: 1 μM, replicates: in singlicate; n = 1
CDK3 = settings: concentration: 1 μM, replicates: in singlicate; n = 1
CDK4-cyclinD1 = settings: n = 1
CDK4-cyclinD3 = settings: n = 1
CDK4 = settings: n = 1
CDK5 = settings: concentration: 1 μM, replicates: in singlicate; n = 1
CDK7 = settings: concentration: 1 μM, replicates: in singlicate; n = 1
CDK8 = settings: concentration: 1 μM, replicates: in singlicate; n = 1
CDK9 = settings: concentration: 1 μM, replicates: in singlicate; n = 1
CDKL1 = settings: concentration: 1 μM, replicates: in singlicate; n = 1
CDKL2 = settings: concentration: 1 μM, replicates: in singlicate; n = 1
CDKL3 = settings: concentration: 1 μM, replicates: in singlicate; n = 1
CDKL5 = settings: concentration: 1 μM, replicates: in singlicate; n = 1
CHEK1 = settings: concentration: 1 μM, replicates: in singlicate; n = 1
CHEK2 = settings: concentration: 1 μM, replicates: in singlicate; n = 1
CIT = settings: concentration: 1 μM, replicates: in singlicate; n = 1
CLK1 = settings: concentration: 1 μM, replicates: in singlicate; n = 1
[1] = concentration: 1 μM, replicates: in singlicate
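Further: KINOMEscan kinase panel screen.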

Cn1cc(-c2cnc(N)c3c(-c4ccc5c(c4)CCN5C(=O)Cc4ccccc4)csc23)cn1 [GSK2593074]
%Inh (CDC2L2): 1% | %Inh (CDC2L5; 1 µM): 0% | %Inh (CDK11): 18% | %Inh (CDK2): 0% | %Inh (CDK3): 1% | %Inh (CDK4-cyclinD1; 1 µM): 0% | %Inh (CDK4-cyclinD3; 1 µM): 0% | %Inh (CDK4; 1 µM): 0% | %Inh (CDK5): 2% | %Inh (CDK7): 19% | %Inh (CDK8): 19% | %Inh (CDK9): 0% | %Inh (CDKL1): 9% | %Inh (CDKL2): 0% | %Inh (CDKL3): 4% | %Inh (CDKL5): 0% | %Inh (CHEK1): 9% | %Inh (CHEK2): 0% | %Inh (CIT): 0% | %Inh (CLK1): 15%

O=C(Nc1n[nH]c2nc(-c3ccccc3)ccc12)C1CC1 [SB-708999]
%Inh (CDC2L2): 0% | %Inh (CDC2L5; [1]): 27% | %Inh (CDK11): 0% | %Inh (CDK2): 45% | %Inh (CDK3): 35% | %Inh (CDK4-cyclinD1; [1]): 61% | %Inh (CDK4-cyclinD3; [1]): 0% | %Inh (CDK4; [1]): 12% | %Inh (CDK5): 2% | %Inh (CDK7): 10% | %Inh (CDK8): 36% | %Inh (CDK9): 0% | %Inh (CDKL1): 2% | %Inh (CDKL2): 88% | %Inh (CDKL3): 10% | %Inh (CDKL5): 0% | %Inh (CHEK1): 0% | %Inh (CHEK2): 0% | %Inh (CIT): 7% | %Inh (CLK1): 86%

Cl.Cl.NC(CNC(=O)c1cc(Br)c(-c2ccnc3[nH]ccc23)s1)c1ccccc1 (centres unmarked) [GSK1322949]
%Inh (CDC2L2): 9% | %Inh (CDC2L5; [1]): 0% | %Inh (CDK11): 42% | %Inh (CDK2): 0% | %Inh (CDK3): 25% | %Inh (CDK4-cyclinD1; [1]): 17% | %Inh (CDK4-cyclinD3; [1]): 0% | %Inh (CDK4; [1]): 23% | %Inh (CDK5): 0% | %Inh (CDK7): 47% | %Inh (CDK8): 60% | %Inh (CDK9): 15% | %Inh (CDKL1): 12% | %Inh (CDKL2): 26% | %Inh (CDKL3): 0% | %Inh (CDKL5): 5% | %Inh (CHEK1): 0% | %Inh (CHEK2): 46% | %Inh (CIT): 98.1% | %Inh (CLK1): 90.9%

CN(C)c1ncnc2nc[nH]c12 [SKF-31736]
%Inh (CDC2L2): 0% | %Inh (CDC2L5; [1]): 11% | %Inh (CDK11): 0% | %Inh (CDK2): 0% | %Inh (CDK3): 17% | %Inh (CDK4-cyclinD1; [1]): 0% | %Inh (CDK4-cyclinD3; [1]): 0% | %Inh (CDK4; [1]): 25% | %Inh (CDK5): 0% | %Inh (CDK7): 0% | %Inh (CDK8): 35% | %Inh (CDK9): 0% | %Inh (CDKL1): 23% | %Inh (CDKL2): 4% | %Inh (CDKL3): 0% | %Inh (CDKL5): 19% | %Inh (CHEK1): 0% | %Inh (CHEK2): 0% | %Inh (CIT): 12% | %Inh (CLK1): 8%

CC(C)(C)c1ccc(C(=O)Nc2cn3cc(-n4ccnc4)ccc3n2)cc1
%Inh (CDC2L2): 1% | %Inh (CDC2L5; [1]): 7% | %Inh (CDK11): 1% | %Inh (CDK2): 12% | %Inh (CDK3): 0% | %Inh (CDK4-cyclinD1; [1]): 0% | %Inh (CDK4-cyclinD3; [1]): 0% | %Inh (CDK4; [1]): 0% | %Inh (CDK5): 8% | %Inh (CDK7): 4% | %Inh (CDK8): 5% | %Inh (CDK9): 3% | %Inh (CDKL1): 29% | %Inh (CDKL2): 0% | %Inh (CDKL3): 18% | %Inh (CDKL5): 7% | %Inh (CHEK1): 0% | %Inh (CHEK2): 0% | %Inh (CIT): 44% | %Inh (CLK1): 92.4%

Cc1cc(-c2ccnc(Nc3cccc(C#N)c3)n2)cc(C)c1O [GSK1440913]
%Inh (CDC2L2): 51% | %Inh (CDC2L5; [1]): 0% | %Inh (CDK11): 0% | %Inh (CDK2): 68% | %Inh (CDK3): 30% | %Inh (CDK4-cyclinD1; [1]): 42% | %Inh (CDK4-cyclinD3; [1]): 22% | %Inh (CDK4; [1]): 0% | %Inh (CDK5): 18% | %Inh (CDK7): 61% | %Inh (CDK8): 30% | %Inh (CDK9): 52% | %Inh (CDKL1): 1% | %Inh (CDKL2): 89% | %Inh (CDKL3): 99.1% | %Inh (CDKL5): 24% | %Inh (CHEK1): 0% | %Inh (CHEK2): 0% | %Inh (CIT): 94% | %Inh (CLK1): 99%

CCNC(=O)/C=C/c1n[nH]c2cc(Sc3ccccc3C(=O)NC)ccc12
%Inh (CDC2L2): 0% | %Inh (CDC2L5; [1]): 9% | %Inh (CDK11): 10% | %Inh (CDK2): 0% | %Inh (CDK3): 39% | %Inh (CDK4-cyclinD1; [1]): 0% | %Inh (CDK4-cyclinD3; [1]): 0% | %Inh (CDK4; [1]): 1% | %Inh (CDK5): 41% | %Inh (CDK7): 23% | %Inh (CDK8): 20% | %Inh (CDK9): 13% | %Inh (CDKL1): 17% | %Inh (CDKL2): 26% | %Inh (CDKL3): 17% | %Inh (CDKL5): 15% | %Inh (CHEK1): 0% | %Inh (CHEK2): 0% | %Inh (CIT): 0% | %Inh (CLK1): 17%

Cc1nn2c(=O)cc(N3CCO[C@H](C)C3)nc2n1Cc1cccc(Cl)c1Cl [GSK2373693]
%Inh (CDC2L2): 4% | %Inh (CDC2L5; [1]): 0% | %Inh (CDK11): 3% | %Inh (CDK2): 54% | %Inh (CDK3): 76% | %Inh (CDK4-cyclinD1; [1]): 53% | %Inh (CDK4-cyclinD3; [1]): 2% | %Inh (CDK4; [1]): 13% | %Inh (CDK5): 0% | %Inh (CDK7): 0% | %Inh (CDK8): 0% | %Inh (CDK9): 2% | %Inh (CDKL1): 1% | %Inh (CDKL2): 11% | %Inh (CDKL3): 0% | %Inh (CDKL5): 0% | %Inh (CHEK1): 26% | %Inh (CHEK2): 0% | %Inh (CIT): 21% | %Inh (CLK1): 55%

COc1cc(Nc2nccc(N3CCC(NC(=O)Nc4ccc5c(c4)OCO5)C3)n2)cc(OC)c1OC (centres unmarked) [GSK1379766]
%Inh (CDC2L2): 18% | %Inh (CDC2L5; [1]): 0% | %Inh (CDK11): 2% | %Inh (CDK2): 0% | %Inh (CDK3): 2% | %Inh (CDK4-cyclinD1; [1]): 0% | %Inh (CDK4-cyclinD3; [1]): 14% | %Inh (CDK4; [1]): 0% | %Inh (CDK5): 0% | %Inh (CDK7): 0% | %Inh (CDK8): 46% | %Inh (CDK9): 0% | %Inh (CDKL1): 0% | %Inh (CDKL2): 41% | %Inh (CDKL3): 0% | %Inh (CDKL5): 0% | %Inh (CHEK1): 0% | %Inh (CHEK2): 4% | %Inh (CIT): 0% | %Inh (CLK1): 25%

COC(=O)Nc1nc2cc(Oc3ccc(NC(=O)Nc4cccc(SC)c4)cc3)ccc2[nH]1.Cl [GW697999]
%Inh (CDC2L2): 1% | %Inh (CDC2L5; [1]): 0% | %Inh (CDK11): 8% | %Inh (CDK2): 0% | %Inh (CDK3): 8% | %Inh (CDK4-cyclinD1; [1]): 34% | %Inh (CDK4-cyclinD3; [1]): 0% | %Inh (CDK4; [1]): 49% | %Inh (CDK5): 0% | %Inh (CDK7): 54% | %Inh (CDK8): 47% | %Inh (CDK9): 0% | %Inh (CDKL1): 21% | %Inh (CDKL2): 86% | %Inh (CDKL3): 0% | %Inh (CDKL5): 0% | %Inh (CHEK1): 2% | %Inh (CHEK2): 28% | %Inh (CIT): 98% | %Inh (CLK1): 19%
